The campaign covered roughly 350,000 compounds. About 31,000 (8.9%) were called active. About 15% were inconclusive and are not listed. What follows is part of a selection rich in actives, with near analogues and random picks from the rest. A call without a number means that no potency is given here. Values without a mark were called inactive. The call rests on the fitted dose curve; in most records, active means well fitted inhibition curve with a large enough effect; inconclusive means small, poorly fitted or top-dose-only effect; inactive means no such curve, though single readings can be large or run the other way.
Potency means the concentration at half of the fitted maximal effect.

The target of this assay is Histone-lysine N-methyltransferase EHMT2 (Homo sapiens) (UniProt Q96KQ7). Description: qHTS Assay for Inhibitors of Histone Lysine Methyltransferase G9a. Further: nearly all actives have a fitted effect of over 75% in size. Conditions: G9a H3K9 monomethylation, AlphaScreen, 2 h; series mostly up to 59 µM. The procedure, abridged: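 AlphaScreen detection with an anti-monomethyl H3K9 antibody quantified product after a 2 h room-temperature reaction containing 500 nM biotinylated H3K9 peptide, 20 µM SAM and 20 nM enzyme, which had been preincubated 15 min with compound.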
Sequence of Histone-lysine N-methyltransferase EHMT2 (Homo sapiens) (Q96KQ7 913-1193 limits assumed): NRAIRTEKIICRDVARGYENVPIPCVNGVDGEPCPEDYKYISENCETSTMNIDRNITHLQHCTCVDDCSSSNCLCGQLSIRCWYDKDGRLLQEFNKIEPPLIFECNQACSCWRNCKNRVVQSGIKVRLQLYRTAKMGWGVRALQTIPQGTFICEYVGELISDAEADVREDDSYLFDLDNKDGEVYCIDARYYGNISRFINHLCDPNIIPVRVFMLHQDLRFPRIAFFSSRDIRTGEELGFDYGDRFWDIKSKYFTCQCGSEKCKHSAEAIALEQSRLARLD
For orientation: Quantitative high-throughput screening tests each substance at several concentrations.
For `Cc1cccc(-c2nc(SCc3ccc(Br)cc3)n3[nH]c(=O)cc3n2)c1`, the Potency result is “inactive”.

Consider `CC1=C(C(=O)N2CCN(c3cccc(C(F)(F)F)c3)CC2)C2(CCCCC2)OC1=O`, for which the Potency result was “inactive”.

As to `CC(=O)Nc1ccc(NC(=O)CSc2nnnn2-c2ccccc2F)cc1`, the Potency result was “inactive”.

For the compound `COc1cccc(CNc2nc(C(F)(F)F)nc3ccccc23)c1`, the activity, negative = inhibition was 52.2% [at 102 µM].

Consider `CCS(=O)(=O)Nc1cc(C(=O)OC)ccc1C(=O)OC`, for which the Potency is 2.82 µM (active).

Regarding `COc1ccc(-c2nc(Cn3c(=O)cc(C)c4c(C)nn(-c5ccccc5)c43)c(C)o2)c(OC)c1`, the Potency result is “inactive”.

Consider `CC(=O)c1ccc(NC(c2ccc(F)cc2)c2nnc(-c3ccccc3)o2)cc1` (stereo unspecified), for which the Potency entry is “inactive”.

`CCc1ccc(NC(=O)Cn2nnc(C(=O)NCc3ccc4c(c3)OCO4)c2N)cc1`: the Potency entry is “inactive”.

For `O=C(c1cc(-c2ccco2)nc2ccccc12)N(Cc1nnc(-c2ccc(Cl)cc2)o1)C1CC1`, the Potency is 5.01 µM (active).

In the case of `CCOc1ccc(NC(=O)NNC(=O)c2ccc(Cl)cc2Cl)cc1`, the activity, negative = inhibition is 11.1% [at 102 µM].

As to `CCN(CC(=O)Nc1cc(Cl)ccc1C)C(=O)CSCc1ccc(C)cc1`, the activity, negative = inhibition is -2.36% [at 2.33 µM].

Turning to `CCOc1ccc(S(=O)(=O)N2CCCCC2)cc1NC(=O)CN1CCCC1c1cccs1` (stereo unspecified), the activity, negative = inhibition is 19.5% [at 2.33 µM].

On to `CCOC(=O)[C@H]1[C@H]2COc3ccc(C)cc3[C@@H]2N2C(=O)CN(Cc3ccc(F)cc3)C(=O)[C@@]12C`, for which the activity, negative = inhibition is 9.53% [at 0.501 µM].

As to `CCOC(=O)N1CCC(NC(=O)c2cnn(-c3cccc(C)c3)c2C2CCN(C(=O)OC(C)(C)C)CC2)CC1`, the Potency result is “inactive”.

Regarding `COc1ccc(COCC(O)CN2CCC(C(N)=O)CC2)cc1` (stereo unspecified), the Potency result was “inactive”.

Turning to `CC(OC(=O)CCCc1c[nH]c2ccccc12)C(=O)Nc1ccc(S(N)(=O)=O)cc1` (stereo unspecified), the activity, negative = inhibition was 14.8% [at 0.501 µM].

As for `COc1ccc(OCCNC(=O)c2cc(C3CC3)nc3c2cnn3C(C)C)cc1`, the Potency entry was “inactive”.

Turning to `Cc1ccc(N(CC(=O)NCC(C)c2ccccc2)S(=O)(=O)N(C)C)cc1` (stereo unspecified), the Potency result is “inactive”.

For the compound `CC1CN(C(=S)Nc2ccc(S(N)(=O)=O)cc2)CC(C)O1` (stereo unspecified), the Potency entry is “inactive”.

Regarding `CCN(Cc1ccccc1)C(=O)Cc1ccc(OC)c(S(=O)(=O)N2CCOCC2)c1`, the Potency entry was “inactive”.

For `NC(=O)C1CCN(C2OC(=O)c3ccccc32)CC1` (stereo unspecified), the Potency entry was “inactive”.

As for `Cc1ccc(NC(=O)C2CCN(S(=O)(=O)c3cc(-c4noc(C)n4)ccc3C)CC2)c(C)c1`, the Potency result was “inactive”.

Take `CN(C(=O)c1ccccn1)c1nnc(-c2ccccn2)s1`: the Potency is 70.8 µM (active).

Consider `CCn1cc(CN2CCN(CC(C)(C)C)C(CCO)C2)c2ccccc21` (stereo unspecified), for which the Potency is 50.1 µM (active).

Consider `Cc1ccc(C(=O)Nc2ccc(OCc3cc(=O)n4c5c(sc4n3)CCCC5)cc2)cc1`, for which the Potency entry was “inactive”.

As to `CCOc1ccccc1CNC(=O)c1ccc(-n2c(C)cc3c2CCC(C)C3)cc1` (stereo unspecified), the Potency entry was “inactive”.

For the compound `COc1ccc(C(=O)NC(=S)NC2CCCCC2)cc1`, the Potency is 39.8 µM (active).

On to `CC(=O)c1ccc2c(ccc3ccccc32)c1`, for which the Potency result was “inactive”.

In the case of `O=C(CSCc1ccccc1)Nc1ccccc1`, the activity, negative = inhibition is 2.25% [at 2.33 µM].

Turning to `O=C(Nc1cccnc1)c1cc([N+](=O)[O-])ccc1Cl`, the activity, negative = inhibition is -28.5% [at 102 µM].

Take `Brc1ccc(-c2nnc(-c3ccccc3)o2)o1`: the Potency result was “inactive”.

Consider `Cc1ccc(S(=O)(=O)N2CCC(N3CCCCCC3)CC2)cc1`, for which the Potency is 10 µM (active).

Consider `Cc1ccc(-n2cc(CN(C)Cc3nccn3C)c(-c3cccc(C)c3)n2)cc1`, for which the Potency is 39.8 µM (active).

In the case of `CCN(CC)S(=O)(=O)c1ccc2nc(COC(=O)c3n[nH]c4ccccc34)[nH]c2c1`, the activity, negative = inhibition was 12.7% [at 12.7 µM].

Turning to `S=c1[nH]nc(-c2ccco2)n1/N=C/c1ccccc1`, the Potency is 1.58 µM (active).

Take `CCOC(=O)c1ccc(N2C(=O)c3n[nH]c(C)c3C2c2ccc(O)c(OC)c2)cc1` (stereo unspecified): the Potency result is “inactive”.

As to `COc1ccc(CNC(=O)C2=Cc3cccc(OC)c3OC2)cc1OC`, the Potency result was “inactive”.

For the compound `CCN(C(=O)COC(=O)CCOc1cccc(C)c1)c1c(N)n(Cc2ccccc2)c(=O)[nH]c1=O`, the Potency entry was “inactive”.

Regarding `CCOC(=O)N1CCN(CC(=O)Nc2cc(C)nn2-c2nc3ccccc3s2)CC1`, the Potency entry was “inactive”.

As to `O=C(COC(=O)/C=C/c1ccc(OC(F)F)cc1)NC1CCCCC1`, the Potency entry was “inactive”.

`O=[N+]([O-])c1ccccc1OCCCCN1CCCCC1`: the Potency result was “inactive”.

As for `O=C(NCCC1CCCCN1S(=O)(=O)c1ccc(F)cc1)C(=O)NC1CC1` (stereo unspecified), the activity, negative = inhibition was 16.1% [at 0.501 µM].

`CC(C)(C)CC(C)(C)NCC(O)COCCOc1ccc(Br)cc1` (stereo unspecified): the Potency result is “inactive”.

In the case of `Cc1ccccc1C(=O)NCc1nc(-c2ccc(Cl)cc2)no1`, the Potency result was “inactive”.

With `CN(CC(=O)Nc1cccc(F)c1)C(=O)CC1CCCC1`, the activity, negative = inhibition was -24.7% [at 102 µM].

`CCOc1ccc(/C=C(\C#N)c2nc3ccccc3c(=O)[nH]2)cc1OC`: the Potency entry was “inactive”.

As to `CCOc1ccc(CNC(=O)C2CCCN(S(=O)(=O)N(CC)c3ccc(OCC)cc3)C2)cc1` (stereo unspecified), the Potency entry is “inactive”.

Regarding `O=C(NN1C(=O)C2C3C=CC(C4CC34)C2C1=O)c1ccc(Cl)cc1` (stereo unspecified), the Potency result is “inactive”.

Regarding `COc1ccccc1-c1cnn2c(N3CCOCC3)cc(C)nc12`, the activity, negative = inhibition was 26.6% [at 102 µM].

With `Cc1cccc(-n2c(=O)c3c(c4cc(C)ccc4n3C)n(CC(=O)Nc3ccccc3Cl)c2=O)c1`, the Potency result was “inactive”.

As for `CCc1ccccc1NS(=O)(=O)c1ccc2nc(-c3ccccc3)[nH]c2c1`, the Potency result was “inactive”.

With `COC(=O)c1[nH]c2ccc(Br)cc2c1NC(=O)Oc1ccccc1`, the Potency is 11.2 µM (active).

In the case of `O=c1/c(=C/c2ccc(CNS(=O)(=O)c3ccccc3)o2)sc2n1CCN=2`, the Potency was 39.8 µM (active).

For the compound `CCOc1ccc(NC(=O)CCc2c(C)nn(-c3ccc(N4CCCC4)nn3)c2C)cc1`, the Potency entry was “inactive”.

For the compound `COc1ccc(OC)c(NC(=O)Cn2c(=O)n(Cc3ccccc3)c(=O)c3ccccc32)c1`, the Potency entry is “inactive”.

For `O=C(Nc1cc(C(F)(F)F)ccc1Cl)c1nc2ccccc2nc1N1CCCCC1`, the Potency result was “inactive”.

On to `CCS(=O)(=O)N1CCc2cc(C(=O)NCc3ccc(C)cc3)ccc21`, for which the Potency entry was “inactive”.

In the case of `COc1ccc(C(=O)CCc2ccccc2O)c(OC)c1`, the Potency entry is “inactive”.

With `CC(C)(C)OC(=O)Nc1ccc([C@@H](NC(=O)OC(C)(C)C)C(=O)OC(C)(C)C)cc1`, the activity, negative = inhibition is 9.51% [at 0.501 µM].

For the compound `Cc1ccc(OCCC(=O)Nc2ccc(S(=O)(=O)Nc3nccs3)cc2)cc1`, the activity, negative = inhibition is 15% [at 12.7 µM].

Turning to `Cc1ccc(-n2c(SCC(=O)c3ccccc3)nc3c([nH]c4ccccc43)c2=O)cc1`, the Potency result was “inactive”.

On to `O=C(CSc1ccc(-c2ccccn2)nn1)Nc1ccccc1`, for which the Potency result is “inactive”.

Take `CCOC(=O)c1cc(NC(=O)c2ccc(F)cc2)c(=O)n2c1oc1ccccc12`: the Potency result was “inactive”.

In the case of `CN(CC(=O)Nc1ccc(Cl)cc1)C(=O)c1ccc(COc2ccccc2)cc1`, the Potency entry is “inactive”.

Consider `CCOc1ccc2nc(NCCNS(=O)(=O)c3ccccc3)c(C#N)cc2c1`, for which the Potency was 50.1 µM (active).

Consider `CC12CCC(=O)N1C(C(=O)NCCN1C(=O)S/C(=C\c3ccccc3F)C1=O)CS2` (stereo unspecified), for which the activity, negative = inhibition is -5.94% [at 12.7 µM].

Consider `COC(=O)c1ccc2c(c1)N(CC(=O)Nc1ccc(C)c(C)c1)C(=O)c1ccccc1S2`, for which the Potency result is “inactive”.

`COC(=O)c1ccc(NC(=O)CSc2nnc(-c3ccncc3)n2C)cc1`: the activity, negative = inhibition was 0.0579% [at 102 µM].

Take `Cc1cccn2c(=O)c3cc(C(=O)NC(C)c4ccccc4)c(=N)n(CCCO)c3nc12` (stereo unspecified): the Potency result was “inactive”.

With `CN(C)CCN(C(=O)C1CCCCC1)c1nc2cc3c(cc2s1)OCO3`, the Potency is 70.8 µM (active).

`CC(=O)Nc1ccc(NC(=O)CSc2nnnn2C2CCCCC2)cc1`: the Potency result is “inactive”.

On to `CCN(CC(=O)Nc1c(F)cccc1F)C(=O)c1ccc(Sc2nncn2C)c([N+](=O)[O-])c1`, for which the Potency entry is “inactive”.

On to `Brc1ccc(C2=CC(c3ccco3)n3ncnc3N2)cc1` (stereo unspecified), for which the Potency is 12.6 µM (active).

Regarding `CC(C)CNC(=O)COC(=O)/C=C/c1ccccc1[N+](=O)[O-]`, the Potency result was “inactive”.

For the compound `COc1cc2ccccc2cc1C(=O)Nc1ccncc1`, the activity, negative = inhibition is 1.4% [at 102 µM].

Consider `COc1ccccc1/C=C/c1nc(C#N)c(NC(C)c2ccccc2)o1` (stereo unspecified), for which the Potency entry is “inactive”.

For the compound `CCOc1ccc(-c2noc(CCC(=O)NC3CCCC3)n2)cc1OC`, the Potency result is “inactive”.

Take `CCOCC(=O)NCc1ccc2c(c1)cc(C)n2C`: the Potency is 35.5 µM (active).

On to `CCc1ccc(NC(=O)Cn2nnc(C(=O)NCc3ccc(OC)cc3)c2N)cc1`, for which the Potency entry is “inactive”.

For the compound `CCCCOc1ccc(NC(=O)c2cc3c(n(-c4ccc(Cl)cc4)c2=O)CCCC3=O)cc1`, the Potency entry is “inactive”.

For `Cc1ccc(S(=O)(=O)N(Cc2nc(-c3ccc(Cl)cc3)no2)C2CCCCC2)cc1`, the Potency entry is “inactive”.

Take `CC(=O)OC(COc1ccc(F)cc1)Cn1cnc2ccccc21` (stereo unspecified): the Potency entry is “inactive”.

Turning to `CCOC(=O)CC1(NC(=O)c2cc(COc3cncc(Cl)c3)on2)CCCCC1`, the Potency entry was “inactive”.

Regarding `CC(=O)N1CCSc2ccc(S(=O)(=O)N3CCC(C)CC3)cc21`, the Potency result was “inactive”.

`O=C(CCc1cn(Cc2ccc(F)cc2)c2ccccc12)NC1CCCCC1`: the Potency entry was “inactive”.

Turning to `COc1ccc(NC(=O)c2sc3nc(-c4cc5cccc(OC)c5oc4=O)[nH]c(=O)c3c2C)cc1`, the Potency entry is “inactive”.

Turning to `O=C(NCc1ccccc1)[C@H]1C[C@@H]1[C@H](NP(=O)(c1ccccc1)c1ccccc1)c1ccccc1`, the Potency is 28.2 µM (active).

As to `COc1cccc(-c2nc(CS(=O)CC(=O)NCc3ccc(F)cc3)c(C)o2)c1` (stereo unspecified), the Potency result is “inactive”.

Consider `O=C(NCCOCc1ccc(Cl)cc1)c1ncn[nH]1`, for which the Potency entry was “inactive”.

Take `CC(OC(=O)Cc1ccc(F)cc1)C(=O)N1CCc2ccccc21` (stereo unspecified): the activity, negative = inhibition is 11.4% [at 102 µM].

For the compound `CCCCn1c(N)c(N(CC(C)C)C(=O)C2CSC3(C)CCC(=O)N23)c(=O)[nH]c1=O` (stereo unspecified), the Potency was 50.1 µM (active).
